Sampled rows, rich in hits. Any-hit rate of the full collection: about 10%.
L3MBTL1 inh = inhibitors of human L3MBTL1; Q9Y468; AlphaScreen L3MBTL1–H3K9me1 peptide binding; Potency, µM (series often up to 57.1 µM), most hits filed as inhibitors; actives 0.66% (n = 230,000); AID 485360; further: nearly all actives have a fitted effect of over 60% in size
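Displacement of a biotinylated histone H3(1-15) peptide monomethylated at Lys9 (75 nM) from L3MBTL1 (50 nM) was measured by AlphaScreen after a 30 min room-temperature compound incubation; cefsulodin titration served as intraplate control.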
BAZ2B inh = BAZ2B (human) inhibition; AlphaScreen BAZ2B-H3K14Ac peptide displacement; actives 4.4% (n = 360,000); Potency, µM (highest dose often 114 µM), hits mostly inhibitors; Q9UIF8; further: nearly all actives have a fitted effect of over 60% in size
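AlphaScreen displacement: compounds (up to 110uM) incubated 30 min at room temperature with a preformed 50 nM BAZ2B/50 nM biotinylated H3K14Ac peptide complex in PBS pH 7.4 with Tween-20. Donor and acceptor beads at 10 ug/mL final added, 20 min light-protected before reading.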
JMJD2A Tudor inh = inhibitors of human JMJD2A Tudor domain; AID 504339; AlphaScreen JMJD2A-Tudor / H3K4me3 peptide binding; O75164; actives 4.4% (n = 390,000); Potency, µM (top dose mostly 114 µM), hits mostly inhibitors; further: nearly all actives have a fitted effect of over 50% in size
G9a inh = blocks human histone lysine methyltransferase G9a. Q96KQ7. actives 8.8% (n = 350,000). G9a H3K9 monomethylation, AlphaScreen, 2 h. Potency, µM (top dose mostly 102 µM), most hits filed as inhibitors; further: nearly all actives have a fitted effect of over 75% in size
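G9a (20 nM) was preincubated 15 min with compound, then reacted 2 h at room temperature with 500 nM biotin-H3K9 peptide and 20 µM SAM. Monomethyl-H3K9 detected by AlphaScreen using anti-H3K9me1 antibody.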
HP1b binding inh = blocks HP1-beta chromodomain binding to methylated histone tails; Potency, µM (highest dose often 114 µM), hits mostly inhibitors; AlphaScreen HP1-beta / biotin-H3K9me3 peptide binding; actives 0.56% (n = 390,000); further: nearly all actives have a fitted effect of over 70% in size
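AlphaScreen: HP1-beta (50 nM) preformed 30 min with biotin-H3(1-18)K9me3 peptide (50 nM) in PBS pH 7.4, 0.01% Tween-20. Compound added for 30 min at RT, then streptavidin donor/nickel chelate acceptor beads (10 ug/mL) for 30 min.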
GLS inh = inhibitors of human glutaminase (GLS); O94925; GLS enzymatic activity, qHTS titration; Potency, µM (doses to about 45.5 µM), hits mostly inhibitors; actives 0.21% (n = 410,000); AID 624170
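Coupled fluorescence readout: glutamate oxidase/HRP/Amplex Red detect glutamate formed by hKGA from L-glutamine (1 mM solution added). Buffer 45 mM KH2PO4 pH 8.2, 0.02% Tween-20; reads at t0 and 30 min RT.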
Large screens that a line does not name were inactive. The call rests on the fitted dose curve; in most records, active means well fitted curve in the direction sought with a large enough effect; inconclusive means small, poorly fitted or top-dose-only effect, or another doubt; inactive means no such curve, though single readings can be large; an effect the other way counts as inactive or inconclusive.

Cc1ccc(-c2nc(CNC(=O)c3ccco3)cs2)cc1	G9a inh 50µM (no result: L3MBTL1 inh)
CC(C)c1cc(=O)n2[nH]c(N)nc2n1	G9a inh 79.4µM
CCOC(=O)c1c(N2C(=O)Nc3ccccc3N2O)sc2c1CCCC2	none
COc1ccc(/C=N/NC(=O)c2cccnc2)cc1CN1CCCc2ccccc21	BAZ2B inh 40µM, JMJD2A Tudor inh 35µM, G9a inh inconclusive, HP1b binding inh 45µM, GLS inh inconclusive (no result: L3MBTL1 inh)
CCOc1ccccc1C(=O)N/N=C/c1cccc2cccnc12	BAZ2B inh 44.7µM, JMJD2A Tudor inh inconclusive
CC(C)(C)CC(=O)Nc1nn[nH]n1	BAZ2B inh 79µM, JMJD2A Tudor inh 56µM, G9a inh inconclusive
Nc1ccccc1-c1n[nH]c(=S)s1	BAZ2B inh inconclusive, JMJD2A Tudor inh 28µM, G9a inh 0.63µM, HP1b binding inh inconclusive
CCc1ccccc1NC(=O)CN1C(=O)COc2ccc(S(=O)(=O)Nc3ccccc3)cc21	none (no result: L3MBTL1 inh)
CC(C)(C)c1ccc(OCCOCCn2c(-c3ccc(Cl)cc3)nc3ccccc3c2=O)cc1	G9a inh inconclusive (no result: L3MBTL1 inh)
CCCn1nnnc1NCc1ccccc1OCC	L3MBTL1 inh inconclusive, G9a inh 35µM
CCCCc1c(O)nc(SCCC(=O)O)[nH]c1=O	none (no result: L3MBTL1 inh, JMJD2A Tudor inh, HP1b binding inh, GLS inh)
COc1cc(/C=C2\SC(=S)N(CCC(=O)Nc3ccccn3)C2=O)cc(OC)c1OC	G9a inh 7.9µM (no result: L3MBTL1 inh)
N#C/C(=C\c1ccccc1)C(=O)Nc1sc2c(c1C(N)=O)CCC2	none (no result: L3MBTL1 inh)
COC(=O)/C(=C(/F)SCC(C)=O)C(F)(F)F	G9a inh 16µM (no result: L3MBTL1 inh, JMJD2A Tudor inh, HP1b binding inh, GLS inh)
COc1ccc(CNC(=O)CN2C(=O)NC(Cc3ccccc3)(c3ccccc3)C2=O)cc1OC (stereo not given)	G9a inh 8.9µM
CCCOc1ccc(C2C(=O)N(C3CCC(C)CC3)CC(=O)N2Cc2cccc(OC)c2)cc1OC (stereo not given)	none (no result: L3MBTL1 inh)
CC(C)C[C@H](N)c1cn([C@@H](Cc2cc3ccccc3[nH]2)C(=O)N2CCNCC2)nn1	JMJD2A Tudor inh inconclusive, G9a inh inconclusive
CN(C)c1ccc(C(=S)NC2CCCCC2)cc1	L3MBTL1 inh inconclusive, JMJD2A Tudor inh inconclusive, G9a inh 5.6µM, HP1b binding inh inconclusive
CCOC(=O)N1CCc2c(sc(NC(=O)CN3CCOCC3)c2C(=O)Nc2ccccc2)C1	BAZ2B inh inconclusive, G9a inh inconclusive
CCN(CC)CCN1C(=O)C(=O)/C(=C(/O)c2ccncc2)C1c1ccccc1 (stereo not given)	G9a inh 50µM
CCc1ccc(NC(=O)COc2coc(CN3CCc4ccccc4C3)cc2=O)cc1	G9a inh 56µM
O=C(Nc1ccccc1Cl)c1ccccc1	none (no result: L3MBTL1 inh, BAZ2B inh)
Cc1ccc(C(=O)Nc2ccc3c(c2)ncn3C)cc1	none (no result: L3MBTL1 inh)
Cc1cc(C)nc(NS(=O)(=O)c2ccc(NC(=O)C3(c4ccccc4)CCCC3)cc2)n1	G9a inh 56µM
CCCS(=O)(=O)NCCc1csc2nc(-c3ccc(OC)cc3)nn12	none (no result: L3MBTL1 inh)
CCn1cc(C(=O)O)c(=O)c2cc(F)c(N3CCN(C(=S)NC(=O)c4c(OC)cccc4OC)CC3)cc21	BAZ2B inh 56.2µM, JMJD2A Tudor inh inconclusive, G9a inh 35.5µM (no result: L3MBTL1 inh)
CC(C)C1Nc2ccc(C(=O)NC3CCCCC3)cc2NC1=O (stereo not given)	none (no result: L3MBTL1 inh)
Cc1ccc(-c2c3c(=O)n(C)c(=O)n(C)c3cn2Cc2ccccc2)cc1	BAZ2B inh inconclusive, JMJD2A Tudor inh inconclusive, G9a inh 11µM (no result: L3MBTL1 inh)
O=c1[nH]c2ccccc2nc1/C=C/c1ccc(Cl)cc1	JMJD2A Tudor inh 10µM, GLS inh inconclusive (no result: L3MBTL1 inh)
CCOc1cc(C2CC(=O)Nc3c2c(=O)nc(SCc2cccc(Cl)c2)n3C)ccc1O (stereo not given)	BAZ2B inh inconclusive (no result: L3MBTL1 inh)
Cc1c(C(=O)N2CCN(C(=O)c3ccco3)CC2)sc2nc(-c3ccc(F)cc3)cn12	G9a inh 40µM
